This is an account of results in PubChem BioAssay (EPA / NIEHS).

In assay [1] the target is rat Peripheral-type Benzodiazepine Receptor (PBR), Tspo (gene 24230) (UniProt P16257). Nature of the assay: NVS_MP_rPBR: NovaScreen (NVS) Membrane Protein Assay for rat Peripheral-type Benzodiazepine Receptor (PBR) (AID 2283335). Put shortly: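 Single-concentration duplicate screening at 25 uM preceded concentration-series retesting of actives. Binding of a specific radioligand to rat kidney membrane PBR was read by filtration radiodetection after 1 h, with plate-wise positive and negative controls.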
Sequence of rat Peripheral-type Benzodiazepine Receptor (PBR), Tspo (gene 24230) (P16257 whole entry, looked up): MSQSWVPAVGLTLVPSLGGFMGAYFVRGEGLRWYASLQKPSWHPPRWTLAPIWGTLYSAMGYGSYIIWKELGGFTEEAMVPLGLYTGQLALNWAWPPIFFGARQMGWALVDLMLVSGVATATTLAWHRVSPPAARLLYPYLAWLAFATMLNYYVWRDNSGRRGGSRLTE

The target of assay [2] is rat Glycine Receptor, Strychnine-sensitive (GlyRStrySens), Glra1 (gene 25674) (UniProt P07727). The experiment in a line: NVS_LGIC_rGlyRStrySens: NovaScreen (NVS) Ligand-Gated Ion Channel Assay for rat Glycine Receptor, Strychnine-sensitive (GlyRStrySens) (AID 2283341). Put shortly:
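Radioligand displacement on rat spinal cord membranes, 1 hr, filter scintillation read-out. Single-concentration duplicate screen at 25 uM; chemicals meeting threshold (e.g., 30% inhibition) rerun in concentration-response up to 50 uM. Loss of binding fitted versus DMSO.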

In assay [3] the test system is guinea pig Histamine Receptor (H2), gene 100729734. The experiment in a line: NVS_GPCR_gH2: NovaScreen (NVS) G Protein-Coupled Receptor Assay for guinea pig Histamine Receptor (H2) (AID 2283342). An outline of the steps:
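Guinea pig striatal membrane preparation with specific radioligand; bound counts measured by filtration and scintillation 1 h post-dosing, DMSO as baseline. Chemicals passing a 25 uM duplicate screen were titrated to a 50 uM maximum.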

The target in assay [4] is Estrogen receptor (Homo sapiens) (UniProt P03372). Nature of the assay: OT_ER_ERaERa_0480: Odyssey Thera (OT) 8-hour HEK293T Protein-Complementation Assay for Estrogen Receptor-alpha/-alpha Homodimer (AID 2283351).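 Further: rise in fluorescence from reassembled reporter fragments on ERα LBD homodimer in nucleus or whole cell.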 Put shortly:
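Read-out: fluorescence intensity rise relative to DMSO, nuclear for agonists, nuclear plus cytoplasmic for antagonists. Construct is the ERα LBD (aa 310-547) homodimer fragment-complementation pair, stably expressed in HEK293T; exposure 8 h.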

Assay [5] has as its target Small conductance calcium-activated potassium channel protein 1 (Rattus norvegicus) (UniProt P70606). Nature of the assay: NVS_IC_rKCaCh: NovaScreen (NVS) Ion Channel Assay for rat Potassium Channel, Ca2+ Act., VI (KCaCh) (AID 2283336). An outline of the steps:
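Filter-based scintillation counting of radioligand bound to rat forebrain membrane preparations, measured 1 h after compound addition. Primary screen used 25 uM in duplicate, with concentration-response follow-up; signal decrease relative to DMSO marks activity.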

Assay [6] addresses Estrogen receptor beta (Homo sapiens) (UniProt Q92731). The experiment in a line: OT_ER_ERbERb_0480: Odyssey Thera (OT) 8-hour HEK293T Protein-Complementation Assay for Estrogen Receptor-beta/-beta Homodimer (AID 2283357).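 Further: active means signal gain over DMSO baseline.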 An outline of the steps:
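Fluorescence gain from complemented reporter fragments on ER-beta LBD homodimer in HEK293T was quantified against DMSO controls after 8 h treatment, fixation in 4% formaldehyde and Draq5 staining.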

The target of assay [7] is bovine Gamma-Aminobutyric Acid Type A Receptor Agonist (GABAR Agonist), GABRA1 (gene 780973) (UniProt P08219). Nature of the assay: NVS_LGIC_bGABAR_Agonist: NovaScreen (NVS) Ligand-Gated Ion Channel Assay for bovine Gamma-Aminobutyric Acid Type A Receptor Agonist (GABAR Agonist) (AID 2283338). Put shortly: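 Radioligand binding to bovine cerebellar membranes in agonist format, read by filter-based scintillation counting after 1 h. Primary screen in duplicate at 25 uM, with actives followed in concentration series. Gain of signal versus DMSO.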
Sequence of bovine Gamma-Aminobutyric Acid Type A Receptor Agonist (GABAR Agonist), GABRA1 (gene 780973) (P08219 whole entry, looked up): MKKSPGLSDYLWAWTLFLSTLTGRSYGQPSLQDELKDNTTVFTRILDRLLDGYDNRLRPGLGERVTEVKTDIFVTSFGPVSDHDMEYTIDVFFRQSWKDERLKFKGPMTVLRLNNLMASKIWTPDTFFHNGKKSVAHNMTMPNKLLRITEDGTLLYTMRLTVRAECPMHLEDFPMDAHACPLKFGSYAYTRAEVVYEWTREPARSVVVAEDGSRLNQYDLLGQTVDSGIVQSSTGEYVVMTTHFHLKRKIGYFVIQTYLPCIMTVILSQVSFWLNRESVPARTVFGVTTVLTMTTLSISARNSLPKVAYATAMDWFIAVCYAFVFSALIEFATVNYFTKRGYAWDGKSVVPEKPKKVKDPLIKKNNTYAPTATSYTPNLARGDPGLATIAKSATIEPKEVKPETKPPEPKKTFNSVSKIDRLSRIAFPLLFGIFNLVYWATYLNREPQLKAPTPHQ

Assay [8] is described as follows: NVS_IC_rCaBTZCHL: NovaScreen (NVS) Ion Channel Assay for Calcium Channel, Type L, Benzothiazepine Site (CaBTZCHL) (AID 2283337). Put shortly:
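Rat cortical membrane preparation, cell-free. Radioligand displaced by test chemical; 1.5 h incubation; filtration, scintillation count. DMSO = negative control/baseline. Primary: duplicate, 25 uM; secondary: concentration series.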

For assay [9], the target named is Glutamate receptor ionotropic, kainate 1 (Rattus norvegicus) (UniProt P22756). The experiment in a line: NVS_IC_rKAR: NovaScreen (NVS) Ion Channel Assay for rat Kainic Acid Receptors (KAR) (AID 2283334; active means hit-call score of the fitted dose curve at least 0.9, where 1 is the maximum; inactive means score below 0.9). Put shortly:
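Rat forebrain membrane preparation incubated 1 h with radioligand and test chemical; bound signal read by filtration and scintillation. Single-concentration screen at 25 uM, then concentration series to 50 uM maximum.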

Assay [10] has as its target rat Glutamate, MK-801 Agonist Site (GluNMDA_MK801), Grin1 (gene 24408) (UniProt P35439). The experiment in a line: NVS_LGIC_rGluNMDA_MK801_Agonist: NovaScreen (NVS) Ligand-Gated Ion Channel Assay for rat Glutamate, MK-801 Agonist Site (GluNMDA_MK801) (AID 2283340). Put shortly: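 Rat forebrain membrane preparation; MK-801-site radioligand binding read by filtration and scintillation after 1.5 h. Single-point 25 uM duplicate screen, followed by singleton concentration series to 50 uM max; DMSO baseline.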

Assay [11] deals with Estrogen receptor (Homo sapiens) + Estrogen receptor beta (Homo sapiens) (UniProt P03372+Q92731). Nature of the assay: OT_ER_ERaERb_1440: Odyssey Thera (OT) 24-hour HEK293T Protein-Complementation Assay for Estrogen Receptor-alpha/-beta Homodimer (AID 2283356).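 Further: heteromer of ER alpha and ER beta binding domains; hits raise reporter fluorescence and both agonists and antagonists give an increase.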 An outline of the steps: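 24 h exposure; HEK293T PCA cells with ERα/ERβ LBD fragments; signal rise in nuclear or whole-cell fluorescence over vehicle.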
Sequence of Estrogen receptor (Homo sapiens) + Estrogen receptor beta (Homo sapiens) (P03372 whole entry, looked up, the tested form may be a part): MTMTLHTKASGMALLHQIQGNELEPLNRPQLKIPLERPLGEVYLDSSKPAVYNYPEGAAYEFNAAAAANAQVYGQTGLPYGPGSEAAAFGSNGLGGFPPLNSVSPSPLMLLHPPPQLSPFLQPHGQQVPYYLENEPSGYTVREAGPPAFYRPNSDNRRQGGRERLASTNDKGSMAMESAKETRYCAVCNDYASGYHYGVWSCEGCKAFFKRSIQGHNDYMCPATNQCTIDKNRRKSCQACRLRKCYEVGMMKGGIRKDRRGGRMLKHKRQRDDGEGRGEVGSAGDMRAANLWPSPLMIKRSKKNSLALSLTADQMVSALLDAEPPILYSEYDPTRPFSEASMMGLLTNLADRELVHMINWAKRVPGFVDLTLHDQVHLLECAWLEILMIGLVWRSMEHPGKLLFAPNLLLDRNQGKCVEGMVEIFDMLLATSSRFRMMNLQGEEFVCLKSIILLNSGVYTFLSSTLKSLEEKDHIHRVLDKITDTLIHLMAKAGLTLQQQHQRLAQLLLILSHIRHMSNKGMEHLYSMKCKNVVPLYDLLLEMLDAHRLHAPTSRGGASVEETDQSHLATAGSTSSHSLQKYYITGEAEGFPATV
Sequence of Estrogen receptor (Homo sapiens) + Estrogen receptor beta (Homo sapiens) (Q92731 whole entry, looked up, the tested form may be a part): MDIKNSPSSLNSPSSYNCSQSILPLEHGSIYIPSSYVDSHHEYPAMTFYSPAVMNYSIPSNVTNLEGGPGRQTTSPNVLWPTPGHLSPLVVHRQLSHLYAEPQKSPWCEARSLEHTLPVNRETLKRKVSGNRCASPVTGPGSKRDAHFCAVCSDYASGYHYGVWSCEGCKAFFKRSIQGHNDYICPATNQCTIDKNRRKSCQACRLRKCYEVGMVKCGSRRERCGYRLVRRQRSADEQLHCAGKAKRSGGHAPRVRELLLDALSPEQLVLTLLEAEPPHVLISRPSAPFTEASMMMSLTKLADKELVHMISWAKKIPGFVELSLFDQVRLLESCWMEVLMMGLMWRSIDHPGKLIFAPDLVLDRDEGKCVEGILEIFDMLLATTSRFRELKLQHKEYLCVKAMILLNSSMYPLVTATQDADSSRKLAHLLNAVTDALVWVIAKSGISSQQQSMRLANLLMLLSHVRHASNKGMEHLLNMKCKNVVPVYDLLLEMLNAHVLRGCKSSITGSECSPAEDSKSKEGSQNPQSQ

The target in assay [12] is Estrogen receptor (Homo sapiens) (UniProt P03372). The experiment in a line: NVS_NR_hER: NovaScreen (NVS) Nuclear Receptor Binding Assay for human Estrogen Receptor (ER) (AID 2283348). Put shortly: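 Radiodetection of ligand displacement in a lysate-based, cell-free format using MCF7 extracts, read at 18 hours. Duplicate 25 uM primary testing, then concentration series for actives.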
Sequence of Estrogen receptor (Homo sapiens) (P03372 whole entry, looked up, the tested form may be a part): as the sequence (P03372 whole entry, looked up, the tested form may be a part) above

Assay [13] deals with chimpanzee Androgen Receptor (AR), AR (gene 747460) (UniProt O97775). Nature of the assay: NVS_NR_cAR: NovaScreen (NVS) Nuclear Receptor Binding Assay for chimpanzee Androgen Receptor (AR) (AID 2283346). An outline of the steps: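 Cell-free radioligand displacement using receptor protein extracted from Sf9/Sf21 cells; bound radioligand measured by scintillation counting 72 hours after chemical dosing. Loss of signal versus DMSO baseline indicates binding; primary screen single-concentration in duplicate at 25 uM, actives followed in concentration series.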
Sequence of chimpanzee Androgen Receptor (AR), AR (gene 747460) (O97775 whole entry, looked up): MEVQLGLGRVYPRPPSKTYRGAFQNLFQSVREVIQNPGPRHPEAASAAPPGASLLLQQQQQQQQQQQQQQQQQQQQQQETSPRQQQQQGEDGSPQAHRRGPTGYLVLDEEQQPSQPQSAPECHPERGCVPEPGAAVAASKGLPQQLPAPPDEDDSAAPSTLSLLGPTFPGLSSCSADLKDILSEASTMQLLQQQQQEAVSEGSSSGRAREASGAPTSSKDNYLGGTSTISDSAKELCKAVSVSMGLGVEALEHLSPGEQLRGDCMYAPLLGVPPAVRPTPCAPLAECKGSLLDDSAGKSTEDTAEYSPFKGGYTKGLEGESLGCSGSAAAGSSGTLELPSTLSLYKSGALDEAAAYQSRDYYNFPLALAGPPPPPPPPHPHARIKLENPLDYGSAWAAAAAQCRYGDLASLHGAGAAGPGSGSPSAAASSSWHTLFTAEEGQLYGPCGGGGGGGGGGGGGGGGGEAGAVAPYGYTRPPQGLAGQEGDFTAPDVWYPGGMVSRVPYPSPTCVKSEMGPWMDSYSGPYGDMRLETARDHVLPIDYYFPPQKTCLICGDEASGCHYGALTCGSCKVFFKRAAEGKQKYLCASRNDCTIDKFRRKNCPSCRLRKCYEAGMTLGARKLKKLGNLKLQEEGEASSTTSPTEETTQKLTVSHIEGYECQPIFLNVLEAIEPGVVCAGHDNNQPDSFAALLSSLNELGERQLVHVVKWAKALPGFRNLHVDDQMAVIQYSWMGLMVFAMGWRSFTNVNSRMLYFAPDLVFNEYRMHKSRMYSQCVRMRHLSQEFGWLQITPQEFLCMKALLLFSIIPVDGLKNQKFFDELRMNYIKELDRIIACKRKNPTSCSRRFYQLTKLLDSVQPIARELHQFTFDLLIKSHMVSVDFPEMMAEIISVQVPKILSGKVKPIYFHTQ

For assay [14], the target named is Bile acid receptor (Homo sapiens) (UniProt Q96RI1). The experiment in a line: NVS_NR_hFXR_Antagonist: NovaScreen (NVS) Nuclear Receptor Binding Assay for human Farnesoid X Receptor Antagonism (FXR) (AID 2283350). An outline of the steps:
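Antagonist-format time-resolved FRET binding assay with extracted human receptor protein, read 1 hour after compound addition. Compounds first screened at 25 uM in duplicate, then actives tested in concentration series, with loss of signal relative to DMSO.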

Assay [15] addresses Androgen Receptor/SRC-1 Co-activator, AR (gene 367) (UniProt P10275). Nature of the assay: OT_AR_ARSRC1_0960: Odyssey Thera (OT) 16-hour HEK293T Protein-Complementation Assay for Androgen Receptor/SRC-1 Co-activator (AID 2283353).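 Further: actives raise the signal above DMSO so potency reflects increased AR and SRC-1 complex.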 An outline of the steps: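 Readout: 488 nm nuclear-to-cytoplasmic fluorescence ratio from imaging of at least 400 cells per image, 16 h post-dose. Reporter is Venus YFP complementation between AR and SRC-1 fusions, stably expressed in HEK293T; activity scored upward relative to DMSO.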

Assay [16] shares this target. Nature of the assay: OT_AR_ARSRC1_0480: Odyssey Thera (OT) 8-hour HEK293T Protein-Complementation Assay for Androgen Receptor/SRC-1 Co-activator (AID 2283354).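 Further: hits raise the complementation signal above DMSO so AC50 marks enhancers.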 Put shortly:
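After 8 h dosing, stably expressing HEK293T cells with split-Venus AR/SRC-1 fusions were imaged (488, 635nm). The 488nm N/C ratio per image gave the endpoint, analysed in the positive direction against DMSO.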

Results filed as inconclusive are left out. Calls of active or inactive are those of the source. How the source made its calls, unless noted: active means hit-call score of the fitted dose curve at least 0.9, where 1 is the maximum; inconclusive means response in the unintended direction; inactive means score below 0.9.

In general, AC50 refers to the concentration giving half of the maximal activity seen.

Sequence of Estrogen receptor beta (Homo sapiens) (Q92731 whole entry, looked up, the tested form may be a part): as the sequence (Q92731 whole entry, looked up, the tested form may be a part) above
Sequence of Glutamate receptor ionotropic, kainate 1 (Rattus norvegicus) (P22756 whole entry, looked up): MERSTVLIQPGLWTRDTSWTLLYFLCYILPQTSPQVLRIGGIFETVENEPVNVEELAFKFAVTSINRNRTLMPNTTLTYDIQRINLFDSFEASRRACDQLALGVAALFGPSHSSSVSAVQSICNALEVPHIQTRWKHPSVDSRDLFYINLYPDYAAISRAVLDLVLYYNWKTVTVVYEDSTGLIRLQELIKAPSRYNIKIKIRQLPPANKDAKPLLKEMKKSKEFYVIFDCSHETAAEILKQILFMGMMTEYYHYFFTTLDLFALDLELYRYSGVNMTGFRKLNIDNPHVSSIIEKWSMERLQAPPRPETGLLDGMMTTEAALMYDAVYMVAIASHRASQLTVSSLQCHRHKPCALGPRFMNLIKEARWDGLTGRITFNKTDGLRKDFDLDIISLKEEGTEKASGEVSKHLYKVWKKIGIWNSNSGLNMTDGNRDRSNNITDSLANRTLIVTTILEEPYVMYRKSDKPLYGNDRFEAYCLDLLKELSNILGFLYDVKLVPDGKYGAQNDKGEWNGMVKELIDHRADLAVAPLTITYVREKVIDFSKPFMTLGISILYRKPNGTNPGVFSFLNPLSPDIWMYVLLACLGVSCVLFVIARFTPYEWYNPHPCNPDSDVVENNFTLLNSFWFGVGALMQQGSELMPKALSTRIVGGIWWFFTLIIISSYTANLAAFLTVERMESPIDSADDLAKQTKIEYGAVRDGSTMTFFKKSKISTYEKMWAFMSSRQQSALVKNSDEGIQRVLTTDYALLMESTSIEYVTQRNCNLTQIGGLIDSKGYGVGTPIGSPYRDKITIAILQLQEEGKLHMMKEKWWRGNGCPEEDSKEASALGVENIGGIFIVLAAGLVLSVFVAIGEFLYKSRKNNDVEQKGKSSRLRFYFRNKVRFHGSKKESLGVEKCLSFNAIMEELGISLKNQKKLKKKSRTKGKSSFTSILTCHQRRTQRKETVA

As for `COc1ccc(-n2nc(C(F)F)cc2-c2ccc(S(C)=O)cc2)cc1` (configuration not stated), the AC50 was 14.7 µM (active) in assay [1] and 25 µM (active) in assay [3]. The compound was classed as inactive in assay [2] and in [4].

With `CCOCCO`, the result in assay [5] and in [6] was inactive.

Consider `Cc1ccc(C)c(O)c1`, for which, in [7], the compound was called inactive.

For the compound `CCCCCCCCCCCCCCCO`, the compound was classed as inactive in [7] and in [6].

`Cc1[nH]cnc1C[C@H]1CCc2c(C)c3ccccc3n2C1=O`: the result in [8] and in assay [6] was inactive. Besides, the AC50 in assay [7] is 9.14 µM (active); in [3], 12.2 µM (active).

For `O=c1[nH]c2ccc(S(=O)CCN3CCC(Cc4ccc(F)cc4)CC3)cc2o1` (configuration not stated), the result in assay [9], in assay [10], in assay [4] and in [11] was inactive. The AC50 in assay [3] was 1.21 µM (active).

Turning to `COCCOc1cc2cc(C(=O)NC3CCN(C(C)C)CC3)n(CC(=O)Nc3ccc(Cl)cn3)c2cn1`, the results for the AC50 in assay [8] and in assay [3] were 5.21 µM (active) and 12.8 µM (active), respectively. Also, in assay [6], the compound was called inactive.

For `Cc1c(-c2cccnc2)c2ccccc2n1CCCCC(=O)O`, the AC50 in [1] was 9.13 µM (active). Moreover, in assay [6], the result was inactive.

For the compound `Cn1c(=O)cc(Oc2ccc(F)cc2F)c2cnc(NCC(C)(C)O)nc21`, the results for the AC50 in [1], in assay [4] and in assay [11] were 9.69 µM (active), 24.4 µM (active) and 50 µM (active), respectively. In addition, the compound was called inactive in [12] and in assay [6].

`CCC(C)(C)C(=O)O[C@H]1C[C@@H](C)C=C2C=C[C@H](C)[C@H](CC[C@@H]3C[C@@H](O)CC(=O)O3)[C@H]21`: the outcome in assay [9], in assay [12], in [4], in assay [11] and in assay [6] was inactive.

Regarding `O=C(O)CC(O)C(=O)O` (configuration not stated), the result in assay [5] and in [3] was inactive.

As to `CCOC(=O)c1ccc(C2CCC(NC[C@H](O)COc3ccc(O)c(NS(C)(=O)=O)c3)CC2)cc1` (some centres not stated), the results for the AC50 in assay [8] and in assay [3] were 7.7 µM (active) and 9.42 µM (active), respectively. For the same compound, in [6], the outcome was inactive.

Turning to `O=C(O)c1cc(N=Nc2ccc(S(=O)(=O)Nc3ccccn3)cc2)ccc1O`, the values for the AC50 in assay [1] and in [13] were 0.655 µM (active) and 5.35 µM (active), respectively. The outcome in assay [6] was inactive.

Regarding `COc1ccc2sc(C(=O)Nc3nnn[nH]3)c(OC(C)C)c2c1`, the result in assay [9], in assay [13], in assay [12], in assay [4], in [11] and in assay [6] was inactive. Also, the AC50 in assay [1] was 25 µM (active).

As to `CNS(=O)(=O)c1cc(C(=O)N2CCC(CCN3C4CCC3CC(n3c(C)nc5ccccc53)C4)(c3cccc(F)c3)CC2)c(Cl)cc1F` (configuration not stated), the AC50 in assay [8] was 7.92 µM (active); in assay [3], 8.76 µM (active); in [13], 11.3 µM (active); in assay [14], 8.21 µM (active); in assay [15], 31.9 µM (active); in assay [16], 32 µM (active). The outcome in [6] was inactive.

As to `CC(C)c1cccc(C(C)C)c1N1C(=O)c2ccc(O)cc2C1=O`, the AC50 in assay [14] is 41.1 µM (active).

As for `Cc1ccc(S(=O)(=O)O)cc1C`, the compound was classed as inactive in assay [4].
